Consider 66 molecules from PubChem BioAssay AID1347075 (National Center for Advancing Translational Sciences (NCATS), 2019).

About 5,500 (1.4%) of roughly 400,000 compounds were called active. Where a call stands in place of a potency, no number is given. Inconclusive results (about 9%) are left out. Calls come from the whole dose curve; as a rule, active = well fitted cell-killing curve with a large enough effect; inconclusive = small, poorly fitted or top-dose-only effect, or effect the other way; inactive = flat fitted curve, though single readings scatter. For the sample, actives were picked, then their nearest neighbours and some compounds at random.
Potency is the fitted concentration of half-maximal effect.

The assay in a line: qHTS assay for MDR1-selective chemotherapeutics: Primary screen using the parental adenocarcinoma cell KB-3-1. Note: nearly all actives have a fitted effect of over 60% in size. The note with it: KB-3-1 viability, CellTiter-Glo ATP luminescence, 72 h; series mostly up to 46.1 µM. A digest of the protocol:
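Parental KB-3-1 viability, qHTS format: 72 h compound exposure, 37 °C; CellTiter-Glo; media-only wells and DMSO plates as controls; concentration-effect fits on corrected data.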
(In general: qHTS replaces the single test concentration by a dilution series.)
Consider `Cc1cccc(-c2ncc(CN3CCC(CO)(CCCc4ccccc4)CC3)cn2)c1`, for which the Potency entry is “inactive”.
The result for `Cc1cccc(NC(=O)N2CCN(C)c3ncccc32)c1C` reads “inactive”; that for `Cc1ccccc1CNC(=O)c1cccc(NC(=O)c2nsc3ccccc23)c1`, “inactive”.
In the case of `CCOc1ccc(OCC)c(NS(=O)(=O)c2ccc3[nH]c(=O)ccc3c2)c1`, the Potency entry is “inactive”.
As for `COc1ccc(CNC(=O)c2ccc3c(O)c(S(=O)(=O)c4ccccc4)c(=O)[nH]c3c2)cc1`, the entry is “inactive”; as for `Cc1c(Nc2cc(N3CCCC(C)C3)c3nonc3c2[N+](=O)[O-])c(=O)n(-c2ccccc2)n1C` (stereo unspecified), “inactive”.
Consider `O=c1[nH]c(CCl)nc2cc(-c3ccc(Cl)cc3)sc12`, for which the Potency was 9.2 µM (active).
Take `O=[N+]([O-])c1c(NCCO)cc(Sc2nc3ccccc3s2)c2nonc12`: the Potency entry is “inactive”.
Turning to `C=CCn1c(SCC(=O)NC(=O)Cc2ccccc2)nc2ccccc2c1=O`, the Potency result is “inactive”.
As for `O=C(COC(=O)c1cnc(Cl)c(Cl)c1)NCc1ccco1`, the entry is “inactive”; as for `COc1cc(CNCCN(C)C)ccc1OCc1c(F)cccc1Cl`, “inactive”.
For the molecule `CCN(CC)S(=O)(=O)c1ccc(N2CCOCC2)c(NC(=O)c2ccc(=O)n(C)n2)c1`, the Potency result was “inactive”.
As for `CC1CC(C)CN(C/C=C/c2ccccc2[N+](=O)[O-])C1` (stereo unspecified), the Potency result was “inactive”.
For the molecule `CCc1ccc(Sc2cc(C(=O)NCCCOC(C)C)c3ccccc3n2)cc1`, the Potency result was “inactive”.
As for `COc1ccc(CC(=O)N2CC(=O)Nc3ccc(Br)cc3C2c2ccc(F)cc2)cc1OC` (stereo unspecified), the Potency result is “inactive”.
Consider `COc1ccc(-c2nn3c(=O)cc(CN4CCN(C(=O)c5ccc(OC)c(OC)c5)CC4)nc3s2)cc1`, for which the Potency entry was “inactive”.
Regarding `CCOc1ccc(NC(=O)Cn2c(C)ccc(C#N)c2=O)cc1`, the Potency entry is “inactive”.
`Cc1ccc(Nc2ccccc2N)cc1`: the Potency was 20.6 µM (active).
On to `Cc1ccc(Nc2c(-c3ccc(C)s3)nc3ccccn23)cc1`, for which the Potency entry is “inactive”.
Regarding `COc1ccc(NC(=O)CSc2nnc(-c3nnn(-c4ccc(F)cc4)c3C)o2)cc1`, the Potency result was “inactive”.
As for `CC(=O)OC1=C(C(C)=O)N(Cc2ccccc2)S(=O)(=O)c2ccccc21`, the entry is “inactive”.
Regarding `CCN(CC)S(=O)(=O)c1ccc(N(C)Cc2ccc(C(F)(F)F)cc2)nc1`, the Potency was 10.3 µM (active).
`CCc1nn(CC(=O)N2CCN(c3ccc(Cl)cc3)CC2)c(=O)c2cc3occc3n12`: the Potency result was “inactive”.
Take `CSc1ccc(CCNC(=O)c2cc(C)nc3c2c(C)nn3-c2cccc(F)c2)cc1`: the Potency result is “inactive”.
As to `CCOc1ccccc1NC(=O)c1ccc2c(c1)CCN2S(=O)(=O)c1ccc(C)cc1`, the Potency result is “inactive”.
Take `CN(NC(=O)c1ccccc1)c1nc2ccccc2nc1C(F)(F)F`: the Potency is 2.91 µM (active).
For `O=C(Cc1ccc([N+](=O)[O-])cc1)NCCc1ccc2c(c1)OCO2`, the Potency entry is “inactive”.
As to `Cc1cc(C)c(NC(=O)CCc2c(C)nc3c(c(C)nn3C(C)(C)C)c2C)c(C)c1`, the Potency entry was “inactive”.
As for `CCN(CC)CCCC(C)n1c2nc(=O)[nH]c(=O)c-2nc2cc(Cl)ccc21` (stereo unspecified), the figure is 6.51 µM (active).
Consider `O=S(=O)(Cc1ccc(Cl)cc1Cl)c1ccc(Cl)cc1`, for which the Potency is 1.64 µM (active).
Take `N#CC1=C(SCc2ccccc2)NC(=O)C(C#N)C12CCCC2` (stereo unspecified): the Potency was 11.6 µM (active).
Turning to `COc1ccc(NC(=O)Cn2c(=O)n(Cc3ccc(C(=O)NCc4ccccc4Cl)cc3)c(=O)c3ccccc32)cc1`, the Potency entry is “inactive”.
In the case of `Cn1c(-c2ccco2)nc2cc3ccccc3cc21`, the Potency is 18.4 µM (active).
With `C=CCSC1=C(C#N)C(c2cc(Br)c(O)c(OC)c2)CC(=O)N1` (stereo unspecified), the Potency entry is “inactive”.
As to `CCN1/C(=C\c2ccc3ccccc3[n+]2CC)Sc2cc(C)ccc21`, the Potency was 4.61 µM (active).
As for `CCOc1ccc2nc(N3CCC(C(=O)Nc4cc(C)ccc4C)CC3)sc2c1`, the entry is “inactive”.
As for `CN(C)c1ccc(/C=C/c2c3ccccc3nc3ccccc23)cc1`, the entry is “inactive”.
As for `Cc1ccc(CNC(=O)CSC2=Nc3ccccc3C3=NC(C)C(=O)N23)cc1` (stereo unspecified), the entry is “inactive”; as for `COc1cc(OC)c(C2C=C(C(=O)O)Nc3ncnn32)cc1OC` (stereo unspecified), “inactive”.
`CCOc1ccc(NC(=O)Cn2cc(C(=O)c3ccc(C)cc3)c(=O)c3cc4c(cc32)OCCO4)cc1`: the Potency result is “inactive”.
For the molecule `Cc1ccc(C)c(Cn2c(C)c(CNCc3ccc(F)cc3)c(C(=O)O)c2C)c1`, the Potency entry was “inactive”.
With `CC(C)c1nnc(NC(=O)COC(=O)/C=C/c2ccc([N+](=O)[O-])cc2)s1`, the Potency entry is “inactive”.
The result for `CCNC(=S)Nc1ccc2c(c1)c(=O)n(C)n2Cc1ccc(Cl)cc1` reads “inactive”.
On to `C/C(=N/NC(=O)CC(=O)N/N=C(\C)c1ccc([N+](=O)[O-])cc1)c1ccc([N+](=O)[O-])cc1`, for which the Potency result is “inactive”.
As for `O=C(Nc1ccccc1Cl)c1ccccc1S(=O)(=O)c1ccccc1[N+](=O)[O-]`, the entry is “inactive”; as for `COc1ccc(NC(=O)CSc2nccn2Cc2ccc3c(c2)OCO3)cc1`, “inactive”.
With `COc1cccc(NC(=O)C2CCN(c3cc(C)nc4c(-c5ccc(Cl)cc5)c(C)nn34)CC2)c1`, the Potency entry was “inactive”.
As for `CC(Nc1ccc(-c2nc(-c3ccco3)no2)cc1[N+](=O)[O-])c1ccccc1` (stereo unspecified), the entry is “inactive”.
With `Cc1ccc(Cn2cc(CN3CC(N4CCN(C)CC4)CS3(=O)=O)nn2)cc1` (stereo unspecified), the Potency result was “inactive”.
Consider `Cc1nc2nc(NCc3cccc(Br)c3)[nH]n2c(=O)c1Cc1ccccc1`, for which the Potency result was “inactive”.
Regarding `Cc1ccc(NC(=O)Cn2nnc(C(=O)NCc3ccco3)c2N)c(C)c1`, the Potency result was “inactive”.
On to `CCOC(=O)c1c(-c2cccc(C)c2)csc1NC(=O)c1c(-c2ccccc2)noc1C`, for which the Potency is 5.17 µM (active).
Regarding `CCOc1ccc(C(NC(=O)c2cc(OC)c(OC)c(OC)c2)c2cc(Cl)c3cccnc3c2O)cc1` (stereo unspecified), the Potency result is “inactive”.
On to `COc1cc2[nH]c(=O)n(Cc3ccc(C(=O)NCc4ccc(C)cc4)cc3)c(=O)c2cc1OC`, for which the Potency entry is “inactive”.
The result for `Oc1ccc2ccccc2c1N=Nc1nccs1` reads 14.6 µM (active); that for `CCOC(=O)c1c(C)[nH]c(C)c1C(=O)COC(=O)/C=C/c1cccc([N+](=O)[O-])c1`, “inactive”.
For `Cc1ccc(F)cc1S(=O)(=O)N1CCC(c2nc3ccccc3s2)CC1`, the Potency result was “inactive”.
Take `COc1ccc(-c2nc3c(s2)CCc2onc(-c4ccc(Br)cc4)c2-3)cc1`: the Potency result is “inactive”.
Consider `COCCNc1ncnc2c1ncn2[C@H]1CN(Cc2ccc(OC)cc2)C[C@@H](CO)O1`, for which the Potency result is “inactive”.
On to `CCN(CC)S(=O)(=O)c1cc(C(=O)Nc2cc(S(=O)(=O)N3CCOCC3)ccc2N2CCCC2)ccc1F`, for which the Potency entry was “inactive”.
As to `COC(=O)c1ccccc1NC(=O)c1cnn(-c2ccc(F)cc2)c1-n1cccc1`, the Potency result was “inactive”.
On to `CC1CCCCN1S(=O)(=O)c1ccc(C(=O)Nc2nnc(-c3cccs3)o2)cc1` (stereo unspecified), for which the Potency was 9.2 µM (active).
`CC(C)c1cc(C(=O)O)n[nH]1`: the Potency result was “inactive”.
In the case of `CCc1c(C)nc2c(-c3ccccc3)c(C)nn2c1Nc1ccc(NC(C)=O)cc1`, the Potency entry is “inactive”.
For the molecule `CCOc1ccccc1NC(=O)Cn1nnc(C(=O)Nc2ccc(C)c(C)c2)c1N`, the Potency entry was “inactive”.
Regarding `CCOC(=O)C1CCN(c2csc3ccc(C)cc3c2=O)CC1`, the Potency result was “inactive”.
